Reference: PubChem BioAssay (NCATS)
Records with an inconclusive call do not appear. A call without a number means that no potency is given here. Activity calls are given as the source filed them. Calls come from the whole dose curve; as a rule, active = well fitted inhibition curve with a large enough effect; inconclusive = small, poorly fitted or top-dose-only effect; inactive = flat fitted curve, though single readings scatter.
Potency is the fitted concentration of half-maximal effect.

Each compound was assayed against Ubiquitin carboxyl-terminal hydrolase 1 (Homo sapiens) (UniProt O94782) (assay: Inhibitors of USP1/UAF1: Pilot qHTS (AID 504865; note: nearly all actives have a fitted effect of over 35% in size)). Details: purified USP1/UAF1, Ub-rhodamine cleavage fluorescence; series mostly up to 114 µM.
Sequence of Ubiquitin carboxyl-terminal hydrolase 1 (Homo sapiens) (O94782 whole entry, looked up): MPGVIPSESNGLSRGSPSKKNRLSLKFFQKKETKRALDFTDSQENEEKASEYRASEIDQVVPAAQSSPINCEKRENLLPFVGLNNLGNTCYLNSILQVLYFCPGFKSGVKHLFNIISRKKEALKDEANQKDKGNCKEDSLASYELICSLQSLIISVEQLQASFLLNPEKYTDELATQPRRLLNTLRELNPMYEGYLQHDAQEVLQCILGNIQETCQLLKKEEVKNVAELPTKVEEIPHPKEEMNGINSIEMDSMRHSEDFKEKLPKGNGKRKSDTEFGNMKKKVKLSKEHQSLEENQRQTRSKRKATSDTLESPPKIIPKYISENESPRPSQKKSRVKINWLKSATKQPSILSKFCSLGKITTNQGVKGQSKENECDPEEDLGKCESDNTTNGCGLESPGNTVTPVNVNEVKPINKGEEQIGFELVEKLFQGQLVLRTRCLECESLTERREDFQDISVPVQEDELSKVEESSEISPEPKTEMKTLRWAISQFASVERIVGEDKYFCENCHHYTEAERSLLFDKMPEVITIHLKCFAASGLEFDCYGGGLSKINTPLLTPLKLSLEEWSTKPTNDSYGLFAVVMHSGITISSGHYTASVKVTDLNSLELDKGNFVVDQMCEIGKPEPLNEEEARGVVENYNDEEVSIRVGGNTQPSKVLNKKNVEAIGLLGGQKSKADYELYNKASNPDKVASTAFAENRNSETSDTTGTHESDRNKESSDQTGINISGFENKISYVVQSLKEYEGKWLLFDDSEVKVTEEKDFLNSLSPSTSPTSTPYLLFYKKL
Source text: Deubiquitinating enzymes (DUBs) are a class of enzymes that can cleave isopeptide bond formed between the C-terminal carboxylate of ubiquitin and a lysine side-chain amino group on the target protein. Among them, ubiquitin specific proteases (USPs) constitute the largest DUB family. Human USPs are emerging as promising targets for pharmacological intervention because of their connection to a number of human diseases, including prostate, colon and breast cancer (1, 2), pediatric acute lymphoblastic leukemia (3), and familial cylindromatosis (4). The advantage of inhibiting USPs lies in the potential specificity of therapeutic intervention that can lead to better efficacy and reduce nonspecific side effects.
In a collaboration between the University of Delaware and the NIH Chemical Genomics Center, a high-throughput screen assay was developed to screen for USP1/UAF1 inhibitors. This miniaturized assay has a fluorescent read-out and is used to screen the NIH Molecular Libraries Small Molecule Repository (MLSMR) in order to identify a small molecule that inhibits USP1.
NIH Chemical Genomics Center [NCGC]
NIH Molecular Libraries Probe Centers Network [MLPCN]
Assay Submitter (PI): Zhihao Zhuang, University of Delaware
1. Priolo, C., et al. (2006) The isopeptidase USP2a protects human prostate cancer from apoptosis. Cancer Res 66, 8625-8632
2. Popov, N., et al. (2007) The ubiquitin-specific protease USP28 is required for MYC stability. Nat Cell Biol 9, 765-774
3. De Pitta, C., et al. (2005) A leukemia-enriched cDNA microarray platform identifies new transcripts with relevance to the biology of pediatric acute lymphoblastic leukemia. Haematologica 90, 890-898
4. Kovalenko, A., et al. (2003) The tumour suppressor CYLD negatively regulates NF-kappaB signalling by deubiquitination. Nature 424, 801-805
3 microliters of reagents (buffer in columns 3 and 4 as negative control and 1nM USP1/UAF1 complex in columns 1, 2, and 5-48) are dispensed into Greiner black solid bottom 1536-well assay plates. Compounds are then transferred via Kalypsys pin tool equipped with 1536-pin array (10nl slotted pins, V&P Scientific, San Diego, CA). Following an incubation step of 15 min at room temperature, 1ul of Ub-Rho substrate (150nM final concentration) is added to initiate the reaction. The plates are immediately centrifuged at 1000 rpm for 15 seconds, and subsequently transferred to a ViewLux high-throughput CCD imager (PerkinElmer) wherein kinetic measurements of fluorescence are acquired using 480 nm excitation/540 nm emission filter set (6 reads every 60 seconds, see Table 1). All reagents are diluted in an assay buffer consisting of 50mM HEPES (pH 7.8), 0.5mM EDTA, 0.1 mg/ml BSA, 1mM TCEP, and 0.01% Tween-20.
With `NC(=O)c1ncn([C@@H]2O[C@H](CO)[C@@H](O)[C@H]2O)n1` the Potency was “inactive”.
`OCCN1CCN(CCCN2c3ccccc3Sc3ccc(Cl)cc32)CC1` was tested, and the Potency was “inactive”.
With `CCN(CC)CCOC(=O)C1(C2CCCCC2)CCCCC1` the Potency was “inactive”.
In the case of `COc1ccc2[nH]c(S(=O)Cc3ncc(C)c(OC)c3C)nc2n1` (stereo not given), the Potency is reported as “inactive”.
`Nc1ccc(S(=O)(=O)Nc2nccs2)cc1` was tested, and the Potency was “inactive”.
`Cc1ccc(C(C)C)cc2c(C)ccc1-2` was tested, and the Potency was “inactive”.
For `CN1CCC[C@@H]1Cc1c[nH]c2ccc(CCS(=O)(=O)c3ccccc3)cc12`, the Potency was “inactive”.
With `CCC(=O)Nc1ccc(O)cc1` the Potency was “inactive”.
For `C[C@]12C[C@H](O)[C@H]3[C@@H](CCC4=CC(=O)CC[C@@]43C)[C@@H]1CC[C@@H]2C(=O)CO`, the Potency was “inactive”.
`CC(=O)CCC(=O)O` was tested, and the Potency was “inactive”.
With `CC(O)COc1ccccc1` (stereo not given) the Potency was “inactive”.
`c1ccc2c(CC3=NCCN3)cccc2c1` was tested, and the Potency was “inactive”.
`CCCOC(=O)c1ccccc1` was tested, and the Potency was “inactive”.
For `Cc1cc2c(cc1S(N)(=O)=O)S(=O)(=O)CCC2`, the Potency was “inactive”.
In the case of `CN(C)CCCN1c2ccccc2Sc2ccc(Cl)cc21`, the Potency is reported as “inactive”.
For `Oc1cn2c(n1)Nc1ccc(Cl)c(Cl)c1C2`, the Potency was “inactive”.
For `C[C@H]1O[C@@H](n2cc(F)c(=O)[nH]c2=O)[C@H](O)[C@@H]1O`, the Potency was “inactive”.
With `CCCCOc1cc(C(=O)OCCN(CC)CC)ccc1N` the Potency was “inactive”.
`Cc1cc(CC(=O)O)n(C)c1C(=O)c1ccc(Cl)cc1` was tested, and the Potency was “inactive”.
For `NC(=O)NC(=O)Cc1ccccc1`, the Potency was “inactive”.
In the case of `COc1cc2[nH]c(=O)[nH]c(=O)c2cc1OC`, the Potency is reported as “inactive”.
For `NC(=O)NNc1ccccc1`, the Potency was “inactive”.
In the case of `O=C1NS(=O)(=O)c2ccccc21`, the Potency is reported as “inactive”.
`CN(C)CC[C@@H](c1ccc(Cl)cc1)c1ccccn1` was tested, and the Potency was “inactive”.
In the case of `Cc1cccc(C)c1NC(=O)CN(CC(=O)O)CC(=O)O`, the Potency is reported as “inactive”.
`O=C(O)CC(O)C(=O)O` (stereo not given) was tested, and the Potency was “inactive”.
`Cc1c(Cl)cccc1Nc1ccccc1C(=O)O` was tested, and the Potency was “inactive”.
In the case of `CC(=O)NC(Cc1ccccc1)C(=O)O` (stereo not given), the Potency is reported as “inactive”.
`O=C(Oc1ccccc1C(=O)O)c1ccccc1O` was tested, and the Potency was “inactive”.
With `CC(C)C(=O)c1c(C(C)C)nn2ccccc12` the Potency was “inactive”.
With `CC1=C(/C=C/C(C)=C/C=C/C(C)=C/C(=O)O)C(C)(C)CCC1` the Potency was 79.4 µM (active).
In the case of `O=C1N=C(O)CN1/N=C/c1ccc(-c2ccc([N+](=O)[O-])cc2)o1`, the Potency is reported as “inactive”.
`CC1=C(CC(=O)O)c2cc(F)ccc2/C1=C\c1ccc(S(C)=O)cc1` (stereo not given) was tested, and the Potency was “inactive”.
For `O=S(=O)(O)NC1CCCCC1`, the Potency was “inactive”.
In the case of `CCCCN(CCCC)CCCOC(=O)c1ccc(N)cc1`, the Potency is reported as “inactive”.
`CC(CN(C)C)CN1c2ccccc2CCc2ccccc21` (stereo not given) was tested, and the Potency was “inactive”.
For `COc1ccccc1O`, the Potency was “inactive”.
For `Cn1c(=O)c2c(ncn2CC2OCCO2)n(C)c1=O`, the Potency was “inactive”.
`OC[C@H]1O[C@@H](O[C@@H]2[C@@H](CO)O[C@](O)(CO)[C@H]2O)[C@H](O)[C@@H](O)[C@H]1O` was tested, and the Potency was “inactive”.
For `Nc1ncnc2c1ncn2[C@@H]1O[C@H](CO)[C@@H](O)[C@H]1O`, the Potency was “inactive”.
